Among the data in PubChem BioAssay are composite z-score, composite Z-score and z-score values, retold here.

Activity calls are given as the source filed them.

Experiment [1] has as its target Albumin (Bos taurus) (UniProt P02769). The experiment can be described thus: compounds binding labelled BSA control protein – biochemical, small-molecule microarray, Alexa647 label, 635/667 nm fluorescence, artefact control for SMM control protein annotation, profiling panel (AID 1118).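 Note: score merges 667 nm emission intensity and signal-to-noise per printed compound spot.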 Conditions: BSA-A647 binding, fluorescence 635 nm, higher = more signal.
Experiment [2] in a line: probe aXIP binding to arrayed compounds – biochemical, NeuroSMM set, 635/667 nm fluorescence, primary screen (AID 1119).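 Note: probe is the protein aXip251-270 applied at 1 µg/mL to compound-printed slides; binding of probe to printed compounds measured as 667 nm fluorescence plus signal to noise.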 The following applies: small-molecule microarray, higher = more signal, called active from +8 up or from −8 down.
The nature of experiment [3]: probe aNOTCH3 binding on compound microarray – biochemical, small-molecule microarray, 635/667 nm fluorescence, primary screen (AID 1120).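 Note: probe is a biotin-tagged antibody raised against NOTCH3 rather than NOTCH3 protein; score merges spot fluorescence near 667 nm with spot signal to noise.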 Conditions: higher = more signal.
Experiment [4] in a line: probe aNOTCH2 binding on compound microarray – biochemical, small-molecule microarray, 635/667 nm fluorescence, primary screen (AID 1121).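 Note: score merges feature fluorescence read at 667 nm with its signal to noise.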 The following applies: higher = more signal.
Experiment [5] deals with Carbonic anhydrase 2 (Homo sapiens) (UniProt P00918). The experiment can be described thus: compounds binding carbonic anhydrase 2 – biochemical, small-molecule microarray, Alexa647-labelled CAII, profiling panel (AID 1122). Conditions: CAII-A647 binding fluorescence, higher = more signal.
Experiment [6] is described as follows: COS7 lysate on small-molecule microarray, probe aHis, 635 nm (AID 1123).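 Note: z-score combines 667nm fluorescence intensity with signal-to-noise per printed compound spot.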 Conditions: COS7 cell lysate, fluorescence, higher = more signal.
The nature of experiment [7]: probe aLAP1 signal on lysate-treated microarray – cell lysate, small-molecule microarray, COS7 lysate, primary screen (AID 1124).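 Note: lysate comes from COS7 cells expressing LAP1 and is applied at 0.3 µg/mL; score merges spot fluorescence near 667 nm with signal-to-noise over triplicate slides.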 Conditions: probe aLAP1, fluorescence, higher = more signal.
For experiment [8], the system named is Sam68 (KHDRBS1). The experiment can be described thus: compounds binding KHDRBS1 protein – biochemical, small-molecule microarray, 635 nm fluorescence, primary screen (AID 1125).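 Note: score merges 667 nm channel intensity with signal to noise over triplicate slides.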 Conditions: higher = more signal.
In experiment [9] the test system is Chordin-like protein 2 (CHRDL2). The experiment can be described thus: compounds binding chordin-like 2 – biochemical, small-molecule microarray, 635 nm fluorescence, primary screen (AID 1126).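 Note: printed compound slides probed with Chrdl2 protein at 4 µg/mL for 1 h at 4 C; score merges 667 nm emission intensity with signal to noise over three replicate slides.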 The following applies: fluorescence 635 nm, higher = more signal.
The target in experiment [10] is Concanavalin-A (Canavalia ensiformis) (UniProt P02866). Description: compounds binding concanavalin A lectin – biochemical, small-molecule microarray, Alexa647 label, 635 nm, artefact control for SMM control protein annotation, primary screen (AID 1127).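 Note: z combines 667 nm emission intensity with signal-to-noise across three replicate slides.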 Conditions: ConA-A647 binding fluorescence, higher = more signal.
Chain of Concanavalin-A (Canavalia ensiformis) (P02866 whole entry, looked up): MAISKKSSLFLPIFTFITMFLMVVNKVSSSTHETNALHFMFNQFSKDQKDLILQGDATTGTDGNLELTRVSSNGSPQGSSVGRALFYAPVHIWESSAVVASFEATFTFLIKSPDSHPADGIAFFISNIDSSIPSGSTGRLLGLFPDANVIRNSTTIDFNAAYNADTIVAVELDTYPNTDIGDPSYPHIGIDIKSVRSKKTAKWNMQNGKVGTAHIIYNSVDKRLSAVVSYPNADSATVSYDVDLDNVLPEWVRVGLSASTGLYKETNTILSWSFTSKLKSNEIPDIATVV
Experiment [11] can be described thus: compounds binding Alexa647 anti-His antibody – biochemical, small-molecule microarray, 635 nm fluorescence, artefact control for SMM control protein annotation, primary screen (AID 1128).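 Note: score merges feature fluorescence with signal-to-noise for each printed compound spot.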 Conditions: higher = more signal.
The subject of experiment [12] is Human papillomavirus type 1a E7 protein (residues 1-88). Description: HPV1a E7 small-molecule binders, primary screen, biochemical, small-molecule microarray, residues 1-88, 635 nm (AID 1129). Conditions: small-molecule microarray binding, fluorescence 635 nm; higher = more signal.
The target of experiment [13] is Focal adhesion kinase 1 (Homo sapiens) (UniProt Q05397). The experiment can be described thus: PTK2 protein binding on printed compound slides – biochemical, small-molecule microarray, 635/667 nm fluorescence, BSA, DTT, primary screen (AID 1130).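 Note: composite of spot emission at 667 nm and signal to noise over triplicate slides.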 The following applies: 635 nm fluorescence, higher = more signal.
Chain of Focal adhesion kinase 1 (Homo sapiens) (Q05397 whole entry, looked up): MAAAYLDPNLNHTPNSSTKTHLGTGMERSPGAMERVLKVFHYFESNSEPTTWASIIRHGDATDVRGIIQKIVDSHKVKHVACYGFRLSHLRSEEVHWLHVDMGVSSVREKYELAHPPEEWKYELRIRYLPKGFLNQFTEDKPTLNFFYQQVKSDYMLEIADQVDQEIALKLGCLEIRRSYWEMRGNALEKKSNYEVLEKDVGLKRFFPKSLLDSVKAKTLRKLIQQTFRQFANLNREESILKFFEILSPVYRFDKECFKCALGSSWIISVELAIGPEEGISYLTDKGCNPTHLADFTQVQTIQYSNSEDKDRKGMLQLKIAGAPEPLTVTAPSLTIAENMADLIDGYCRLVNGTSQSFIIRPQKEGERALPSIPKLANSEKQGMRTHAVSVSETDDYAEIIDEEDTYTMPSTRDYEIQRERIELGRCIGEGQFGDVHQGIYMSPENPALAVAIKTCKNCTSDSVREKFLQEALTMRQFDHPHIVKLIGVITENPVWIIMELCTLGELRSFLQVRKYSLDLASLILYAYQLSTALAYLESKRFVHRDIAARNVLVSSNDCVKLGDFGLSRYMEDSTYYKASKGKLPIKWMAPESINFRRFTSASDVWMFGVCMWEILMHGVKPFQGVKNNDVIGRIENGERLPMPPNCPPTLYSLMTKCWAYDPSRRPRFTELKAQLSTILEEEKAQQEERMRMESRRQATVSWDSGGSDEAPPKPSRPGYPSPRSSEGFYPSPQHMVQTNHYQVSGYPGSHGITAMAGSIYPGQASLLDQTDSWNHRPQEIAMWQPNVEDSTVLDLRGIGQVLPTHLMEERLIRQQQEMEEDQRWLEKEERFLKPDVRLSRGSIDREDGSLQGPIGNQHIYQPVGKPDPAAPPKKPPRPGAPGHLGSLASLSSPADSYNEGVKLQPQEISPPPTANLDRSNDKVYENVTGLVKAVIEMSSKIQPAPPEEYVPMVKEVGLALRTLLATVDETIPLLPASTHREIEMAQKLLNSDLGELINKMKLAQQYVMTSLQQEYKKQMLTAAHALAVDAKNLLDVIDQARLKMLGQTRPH
Experiment [14] deals with Fibrinogen (Alexa647-labelled). Description: Alexa647-fibrinogen binding to printed small molecules – biochemical, small-molecule microarray, 635/667 nm fluorescence, artefact control for SMM control-protein annotation, profiling panel (AID 1131).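 Note: z-score merges 667 nm fluorescence with per-spot signal-to-noise over triplicate slides.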 Conditions: fibrinogen-A647 binding fluorescence, higher = more signal.
Experiment [15] addresses Follistatin (Homo sapiens) (UniProt P19883). Description: FST protein binding to printed compounds – biochemical, small-molecule microarray, 635/667 nm fluorescence, primary screen (AID 1132). Conditions: 635 nm fluorescence, higher = more signal.
Experiment [16] deals with Fibroblast growth factor 2 (Homo sapiens) (UniProt P09038). The experiment can be described thus: basic fibroblast growth factor binding to printed compounds – biochemical, small-molecule microarray, 635/667 nm fluorescence, primary screen (AID 1133). Conditions: FGF2, fluorescence 635/667, higher = more signal.
Chain of Fibroblast growth factor 2 (Homo sapiens) (P09038 whole entry, looked up): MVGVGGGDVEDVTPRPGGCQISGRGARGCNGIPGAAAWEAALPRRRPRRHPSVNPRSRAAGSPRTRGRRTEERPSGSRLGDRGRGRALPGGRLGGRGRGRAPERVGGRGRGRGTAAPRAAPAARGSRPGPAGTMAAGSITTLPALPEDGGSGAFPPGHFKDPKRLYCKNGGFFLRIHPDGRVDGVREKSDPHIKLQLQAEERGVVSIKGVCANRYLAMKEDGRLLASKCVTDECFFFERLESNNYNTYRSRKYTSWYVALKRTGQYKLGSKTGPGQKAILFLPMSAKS
The nature of experiment [17]: JC-1 mitochondrial potential readout, lung cancer cells – cell-based, A549, JC-1 fluorescence, basal, 24 h, 100 nL, profiling panel (AID 1138).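 Note: A549 lung adenocarcinoma cells under basal conditions with no added stimulus; test concentration not given here.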 Conditions: higher = more signal.
The subject of experiment [18] is Lefty1. The experiment can be described thus: Lefty1 protein binding to printed compounds – biochemical, small-molecule microarray, 635/667 nm fluorescence, primary screen (AID 1139). Conditions: fluorescence 635/667, higher = more signal.
Experiment [19] has as its system wheat germ agglutinin (Triticum aestivum), Alexa647-labelled. The experiment can be described thus: Alexa647-WGA lectin binding to printed small molecules – biochemical, small-molecule microarray, 635/667 nm fluorescence, artefact control for SMM control-protein annotation, profiling panel (AID 1140).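 Note: score merges 667 nm feature emission with signal to noise over triplicate slides.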 Conditions: WGA-A647 binding, 635 nm fluorescence, higher = more signal.

Experiment [20] has as its target Luciferin 4-monooxygenase (Photinus pyralis) (UniProt P08659). Description: inhibition of purified Photinus pyralis luciferase – biochemical, luminescence, purified enzyme, 2006 set, primary screen (AID 1141).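 Note: cell-free assay with purified firefly luciferase at 100 ng per well in PBS; test concentration not given here.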 The following applies: purified firefly luciferase, SteadyGlo luminescence, 30 min; higher = more signal, called active from +8 up or from −8 down.

Chain of Luciferin 4-monooxygenase (Photinus pyralis) (P08659 whole entry, looked up): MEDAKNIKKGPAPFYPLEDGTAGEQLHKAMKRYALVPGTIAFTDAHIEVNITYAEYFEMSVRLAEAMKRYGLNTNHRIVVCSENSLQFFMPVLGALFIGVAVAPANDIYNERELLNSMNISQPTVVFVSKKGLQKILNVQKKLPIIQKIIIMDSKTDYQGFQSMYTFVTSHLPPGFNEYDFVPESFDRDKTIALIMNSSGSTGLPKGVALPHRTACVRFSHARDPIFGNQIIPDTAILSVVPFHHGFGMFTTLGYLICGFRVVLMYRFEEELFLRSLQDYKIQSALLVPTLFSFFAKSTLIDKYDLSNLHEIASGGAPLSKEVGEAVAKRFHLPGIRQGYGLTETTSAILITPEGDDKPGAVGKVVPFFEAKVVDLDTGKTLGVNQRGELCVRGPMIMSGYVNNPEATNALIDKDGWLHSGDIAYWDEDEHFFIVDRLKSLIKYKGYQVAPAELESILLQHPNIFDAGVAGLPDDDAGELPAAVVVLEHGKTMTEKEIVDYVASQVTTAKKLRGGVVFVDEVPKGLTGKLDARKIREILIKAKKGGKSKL
Chain of Follistatin (Homo sapiens) (P19883 whole entry, looked up): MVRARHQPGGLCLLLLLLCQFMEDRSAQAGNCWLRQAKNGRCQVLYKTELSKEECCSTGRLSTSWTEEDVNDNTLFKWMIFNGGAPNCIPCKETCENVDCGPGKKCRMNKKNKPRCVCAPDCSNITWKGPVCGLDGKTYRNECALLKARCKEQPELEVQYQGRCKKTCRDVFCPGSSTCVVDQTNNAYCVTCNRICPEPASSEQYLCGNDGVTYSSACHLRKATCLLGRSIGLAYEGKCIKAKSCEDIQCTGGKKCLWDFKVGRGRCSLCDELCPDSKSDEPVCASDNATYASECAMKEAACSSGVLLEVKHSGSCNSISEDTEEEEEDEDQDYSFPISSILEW
Chain of Albumin (Bos taurus) (P02769 whole entry, looked up): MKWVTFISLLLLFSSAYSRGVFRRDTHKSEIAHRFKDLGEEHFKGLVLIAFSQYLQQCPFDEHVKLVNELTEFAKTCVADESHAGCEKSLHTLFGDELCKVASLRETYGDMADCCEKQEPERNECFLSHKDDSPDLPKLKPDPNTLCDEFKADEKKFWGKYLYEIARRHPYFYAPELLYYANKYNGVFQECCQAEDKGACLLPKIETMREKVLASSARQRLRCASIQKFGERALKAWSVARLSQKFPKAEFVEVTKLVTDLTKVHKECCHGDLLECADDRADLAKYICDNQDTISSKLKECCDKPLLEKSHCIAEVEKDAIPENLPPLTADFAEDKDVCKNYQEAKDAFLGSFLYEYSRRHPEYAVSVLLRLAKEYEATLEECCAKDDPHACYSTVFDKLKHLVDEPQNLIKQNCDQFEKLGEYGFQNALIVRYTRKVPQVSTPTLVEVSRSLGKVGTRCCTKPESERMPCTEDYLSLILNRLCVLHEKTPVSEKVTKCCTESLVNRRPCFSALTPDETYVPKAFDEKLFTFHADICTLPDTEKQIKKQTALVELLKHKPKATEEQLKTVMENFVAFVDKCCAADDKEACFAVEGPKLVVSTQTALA

As to `C=CCN1C(=O)[C@@]2(O[C@@H](CCn3cc([C@H](O)c4ccccc4)nn3)[C@H]([Si](C)(C)c3ccc(OC)cc3)[C@H]2C)c2cc(N3C(=O)c4cccc5cccc3c45)ccc21`, the composite z-score in [1] is 0.0345; in experiment [3], -0.272; in experiment [4], -0.223; in experiment [5], 0.106; in [6] it was 0.436; in [7], 0.0703. Further, the composite z-score was -0.233 in [8]; -1.02 in experiment [9]; 0.341 in experiment [10]; 0.338 in experiment [11]; -0.526 in experiment [12]; -0.204 in [13]. Besides, the composite z-score in experiment [14] is -0.295; in experiment [15], -0.638; in experiment [16] it was -0.722; in experiment [18] it was -0.475; in experiment [19] it was -0.22. Moreover, in [2], the composite Z-score was -0.212 (inactive). The z-score is 1.36 in experiment [17] and -0.0152 (inactive) in [20].

Consider `C[C@@H]1ON(c2ccc(I)cc2)[C@H](c2cccc(NC(=O)OCC3c4ccccc4-c4ccccc43)c2)[C@H]1C(=O)N1C(=O)OC[C@H]1Cc1ccccc1`, for which the composite z-score was -0.0188 in experiment [1]; 0.0276 in [3]; -0.126 in [4]; 0.456 in experiment [5]; 0.367 in [6]; 0.111 in [7]. Besides, the composite z-score in experiment [8] was 0.668; in experiment [9], 0.926; in experiment [10], 1.01; in experiment [11] it was 0.296; in experiment [12] it was 0.506; in [13], -0.0828. Moreover, the composite z-score turned out to be 0.544 in experiment [14]; 0.566 in experiment [15]; 0.249 in experiment [16]; 0.593 in experiment [18]; 0.334 in experiment [19]. The composite Z-score in experiment [2] was -0.222 (inactive). Besides, the z-score in experiment [17] is 1.37; in experiment [20] it was -1.24 (inactive).

With `Cc1ccc(S[C@]2(C(=O)NCC(F)(F)F)CC(=O)N(Cc3ccccc3C(F)(F)F)[C@@H]2c2ccc(CO)cc2)cc1`, the composite z-score was -0.0912 in experiment [1]; -0.233 in experiment [3]; -0.0861 in experiment [4]; 0.653 in [5]; 1.24 in [6]; 1.26 in experiment [7]. Further, the composite z-score in experiment [8] is -0.556; in experiment [9] it was -1.45; in experiment [10], -0.87; in experiment [11], -0.344; in experiment [12] it was -0.481; in experiment [13], -1.09. Also, the composite z-score in [14] was -0.563; in experiment [15], -1.11; in experiment [16] it was -0.826; in experiment [18], -1.44; in experiment [19], -0.564. Besides, the composite Z-score in experiment [2] is 0.0348 (inactive). The z-score in experiment [17] is -0.144; in [20], 0.714 (inactive).

With `C=CC1c2cc(O)c(OC)cc2CCN1C` (stereo not given), the composite z-score in experiment [1] was 0.582; in experiment [3] it was -0.136; in experiment [4], -0.126; in experiment [5], 0.886; in experiment [6] it was -0.0207; in experiment [7], 0.0879. Also, the composite z-score in experiment [8] was -0.589; in experiment [9] it was -0.644; in experiment [10], -1.24; in experiment [11], 0.586; in experiment [12], -1.39; in experiment [13], -0.636. Besides, the composite z-score in experiment [14] was -0.934; in [15], -0.424; in experiment [16] it was -0.475; in experiment [18], -1.23; in [19], 0.356. For the same molecule, the composite Z-score in [2] is 0.694 (inactive). The z-score in experiment [17] was -0.0592; in [20] it was -0.0535 (inactive).

With `C=C(CCCC)/C(=C/C[C@H](OC(=O)c1ccncc1)c1ccccc1OCCO)c1cc(C(=O)OC)ccc1OC`, the composite z-score in [1] is -0.172; in [3], -0.0362; in experiment [4], -0.145; in experiment [5], 0.63; in experiment [6] it was 1.2; in [7], 0.127. In addition, the composite z-score in experiment [8] worked out at 1.05; in experiment [9] it was 0.647; in [10], 0.749; in [11] it was 2.75; in experiment [12], 0.488; in experiment [13] it was 0.0357. In addition, the composite z-score in experiment [14] is 0.013; in experiment [15], 0.95; in experiment [16], 0.969; in experiment [18], 0.979; in experiment [19] it was -0.0208. Moreover, the composite Z-score in [2] was -0.0743 (inactive). Besides, the figures for the z-score in [17] and in [20] were 2.03 and -0.776 (inactive), respectively.

For the molecule `CC1CC/C=C\[C@H]2OC34C=CCN(Cn5nnc6ccccc65)C(=O)[C@H]3N(CCCCCCO)C(=O)[C@@H]4C2C(=O)O1` (stereo not given in full), the composite z-score in [1] was -0.252; in experiment [3] it was -0.427; in [4], -0.214; in experiment [5], 0.398; in [6], -0.0339; in [7], 0.523. For the same molecule, the composite z-score in [8] is -0.682; in [9], -1.25; in experiment [10], 0.257; in [11], 0.965; in experiment [12] it was -0.506; in experiment [13] it was -0.121. The composite z-score in [14] is -0.627; in experiment [15], -1.45; in experiment [16] it was -1.09; in [18] it was -0.654; in [19], -0.435. Also, the composite Z-score in [2] was 0.347 (inactive). Further, the z-score in experiment [17] is 0.966; in [20], 0.152 (inactive).
